CRE-bla Fsk: Cell signaling CRE-BLA (Fsk stim). CHO CRE-bla reporter (cAMP response element driving beta-lactamase), forskolin EC10, beta-lactamase ratio. Potency, µM (titrated, usually from 38.2 µM), hits mostly activators. 2.5% of 71,000 active. AID 662, 2007; active = well fitted activation curve with a large enough effect in the signal ratio, with a control signal flat, not every such curve was filed as active; inconclusive = small, poorly fitted or top-dose-only effect, or effect the other way, or a change in a side signal; the % refers to the signal ratio
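The 460nm/530nm emission ratio after CCF4 loading defined %Activity, from which AC50 values were obtained. CRE-bla CHO cells received compound dilution series together with an EC10 level of NKH 477 for 3 hours at 37 degrees Celsius.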
TSHR ag: qHTS Assay for Agonists of the Thyroid Stimulating Hormone Receptor; HEK293-CNG-TSHR cells (CNG channel as cAMP sensor), membrane potential dye, cAMP; Potency, µM (series often up to 57.1 µM), usual class: activators; 0.48% of 73,000 active; Thyrotropin receptor (Homo sapiens), P16473; AID 926, 2007; active = well fitted activation curve with a large enough effect in the main read-out, with a control signal flat, not every such curve was filed as active; inconclusive = small, poorly fitted or top-dose-only effect, or a change in a side signal; inactive = no such curve, though single readings can be large or run the other way; reference of the percent scale not stated here;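 also: the control signal comes from parental cells without the receptor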
Target sequence (P16473 whole entry, looked up): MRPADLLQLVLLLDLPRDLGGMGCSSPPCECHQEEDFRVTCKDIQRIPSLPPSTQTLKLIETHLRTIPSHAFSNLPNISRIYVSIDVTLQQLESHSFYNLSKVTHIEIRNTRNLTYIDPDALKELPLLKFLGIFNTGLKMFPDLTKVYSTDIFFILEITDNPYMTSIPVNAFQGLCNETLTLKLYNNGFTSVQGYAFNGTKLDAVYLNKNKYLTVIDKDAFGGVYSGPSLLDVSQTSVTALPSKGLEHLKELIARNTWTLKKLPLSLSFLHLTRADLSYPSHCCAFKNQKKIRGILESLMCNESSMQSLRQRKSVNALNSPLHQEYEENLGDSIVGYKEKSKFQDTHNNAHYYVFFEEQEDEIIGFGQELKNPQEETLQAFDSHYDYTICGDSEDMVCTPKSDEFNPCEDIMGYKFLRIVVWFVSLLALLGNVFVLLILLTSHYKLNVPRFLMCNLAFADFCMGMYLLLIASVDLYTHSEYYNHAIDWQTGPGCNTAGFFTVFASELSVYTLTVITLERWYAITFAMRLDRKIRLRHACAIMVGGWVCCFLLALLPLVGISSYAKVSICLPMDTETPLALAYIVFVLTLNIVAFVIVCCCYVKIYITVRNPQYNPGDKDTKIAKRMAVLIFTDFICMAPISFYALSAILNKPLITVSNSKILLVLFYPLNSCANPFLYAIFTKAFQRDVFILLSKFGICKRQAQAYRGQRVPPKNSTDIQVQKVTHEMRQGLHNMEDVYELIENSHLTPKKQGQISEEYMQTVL
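HEK 293 cells stably expressing TSHR and a cAMP-gated CNG channel; parental CNG-only cells as counterscreen. Cells preloaded 60 min with membrane potential dye plus 100 uM RO 20-1724, then compound 30 min; fluorescence read at 590 nm.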
HEK293 cAMP ctrl: qHTS Assay for Agonists of the Thyroid Stimulating Hormone Receptor: Activators of Intracellular cAMP Concentrations in Parental HEK 293; parental HEK293 CNG cAMP sensor, membrane potential fluorescence; Potency, µM (doses to about 57.1 µM), actives largely listed as activators; 2.5% of 73,000 active; AID 938, 2007; also: nearly all actives have a fitted effect of over 55% in size
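Counterscreen for endogenous-receptor signalling: CNG-channel HEK 293 cells report cAMP rise by membrane depolarization. After 60 min dye equilibration with 100 uM RO 20-1724, compounds incubated 30 min before bottom-read fluorescence at 590 nm.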
ERK AVP inh: qHTS Assay for Inhibitors of the ERK Signaling Pathway using a Homogeneous Screening Assay; HEK293-V1b, vasopressin-stimulated pERK AlphaScreen; Potency, µM (highest dose often 57.5 µM), most hits filed as inhibitors; 0.99% of 72,000 active; also: nearly all actives have a fitted effect of over 55% in size
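V1b-HEK293 cells; cpd 30 min 37C; 25 nM vasopressin 5 min; lyse 10 min; AlphaScreen beads 5 hr RT. Normalized to DMSO basal and 25 nM vasopressin; AC50 by Hill fit.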
Tau fil binding: qHTS Assay for Tau Filament Binding; recombinant tau filaments, thioflavin S fluorescence, 15 h; filaments grown with octadecylsulfate alongside compound; AID 596, 2007; Potency, µM (doses to about 57.1 µM); 2% of 71,000 active; Microtubule-associated protein tau (Homo sapiens), P10636;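 also: actives lower thioflavin S fluorescence by blocking filaments or displacing dye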
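His-tagged recombinant human tau (exons 2, 3, 10; 1 uM final) fibrillized with 30 uM sodium octadecylsulfate, 15 h at 37 C, in pH 7.4 HEPES buffer with 10 uM thioflavine S and 5 mM DTT. Reduced ThS fluorescence (450/510 nm) marks activity.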
A number is an active result; – = inactive; ? = inconclusive; · = no result shown; ! = repeats disagree; [ ] = dose if it differs, or a comment. Only some compounds are listed: those with a hit (about 7.4% of all), similar ones and a draw of the others. Unless noted, calls follow the shape of the dose curve; as a rule, active = well fitted curve in the direction sought with a large enough effect; inconclusive = small, poorly fitted or top-dose-only effect, or another doubt; inactive = no such curve, though single readings can be large; an effect the other way counts as inactive or inconclusive.

SMILES | CRE-bla Fsk | TSHR ag | HEK293 cAMP ctrl | ERK AVP inh | Tau fil binding
NC(=O)c1cnn2c(C(F)(F)F)cc(-c3ccc(F)cc3)nc12 | 10µM | – | – | ? | ?
c1ccc(SCCSc2ccccc2)cc1 | – | – | – | – | –
COc1ccc(-c2cc(N)n(S(=O)(=O)c3c(F)c(F)c(F)c(F)c3F)n2)cc1OC | – | 0.794µM | – | 5.01µM | –
CCOc1ccc(C2c3c(oc4cc(C)c(C)cc4c3=O)C(=O)N2CCCN2CCOCC2)cc1 (configuration not stated) | – | – | – | · | 16µM
CCOC(=O)c1[nH]c2ccccc2c1NC(=O)c1nonc1C | · | – | – | · | ·
CO[C@H]1COC(=O)[C@H](C)COC(=O)[C@@H](OCc2ccccc2)/C=C\[C@@H]1C | · | –[11.4 µM] | –[11.4 µM] | –[11.5 µM] | ·
CCOC(=O)Nc1ccc2c(c1)N(C(=O)N(CC)CC)c1ccccc1CC2 | ? | 3.2µM | –[11.4 µM] | – | –[11.4 µM]
O=C(CSc1nnc(CNC(=O)c2ccccc2F)o1)c1ccc(Cl)cc1 | – | · | – | – | 32µM
CC1N=C2c3ccccc3N=C(SCc3cc(=O)n4ccccc4n3)N2C1=O (configuration not stated) | 13µM | – | – | – | –
Cc1cc2nc([C@H](C)C(=O)c3ccc(Cl)cc3)c(=O)[nH]c2cc1C | –[7.6 µM] | –[11.4 µM] | –[11.4 µM] | –[11.5 µM] | –[11.4 µM]
COc1cc2nncc(SCc3ccc(Cl)c(Cl)c3)c2cc1OC | ? | –[11.4 µM] | –[11.4 µM] | –[11.5 µM] | –[11.4 µM]
O=C(OCC#CCSc1nc2ccccc2s1)c1ccco1 | – | – | – | – | –
O=C(NCc1ccccc1)NC1(C(=O)Nc2ccc3c(c2)OCCO3)CCCCC1 | – | 2µM | – | – | –
c1nc2sc3c(c2c2nnnn12)CCCC3 | ? | – | – | ? | –
COc1cc(/C=C/c2ccccc2)oc(=O)c1 | – | – | – | – | –
COc1ccc(OC)c(-c2nnc(NC(=O)C(C)Sc3nncn3C)s2)c1 (configuration not stated) | 13µM | ? | ? | · | –
CCOC(=O)c1oc2ccccc2c1CSc1nnnn1-c1ccc(OC)cc1 | ? | ? | 16µM | – | –
CCOc1cc(/C=N/NC(=O)c2cc(-c3cccc(OC)c3)n[nH]2)ccc1O | · | – | – | · | ·
CCOC(=O)c1cnc(-n2nc(C)cc2C)nc1NCc1ccccc1 | – | ? | 20µM | ? | –
COc1cc(CO)cc(-c2cc(CO)cc(OC)c2OC)c1OC | ? | – | – | – | –
N#C/C(=C/c1ccc(N2CCCCCC2)o1)c1ccc(F)cc1 | ? | – | – | 25.1µM | ?
CCNc1ncc2nc(-c3cn(C)c4ccccc34)c(=O)n(C[C@H]3CCCO3)c2n1 | 0.79µM | – | – | ? | –
COC(=O)CC1=COC(O)C2C(CO)=CC[C@@H]12 (some centres not stated) | · | –[11.4 µM] | –[11.4 µM] | –[11.5 µM] | ·
N#CCCn1cc(C(CC(=O)c2ccccc2)C(=O)O)c2ccccc21 (configuration not stated) | – | – | – | – | –
CCCN1Cc2cccc(C(N)=O)c2C1=O | – | –[11.4 µM] | – | – | –
SMILES | CRE-bla Fsk | TSHR ag | HEK293 cAMP ctrl | ERK AVP inh | Tau fil binding
O=C(Nc1nc2c(ccc3ccccc32)s1)c1ccco1 | ? | – | – | 13µM | –
CCOc1ccc2[nH]c(=O)c(C(c3nnnn3C3CCCCC3)N3CCN(C)CC3)cc2c1 (configuration not stated) | – | – | – | – | –
CC12C=C(/C=C/C=C/c3ccco3)C(C)(C1)C(/C=C/c1ccco1)CC2=O (configuration not stated) | · | –[11.4 µM] | –[11.4 µM] | –[11.5 µM] | ·
CC12CC[C@@H]3c4ccc(OP(=O)(O)O)cc4CCC3C1CCC2=O (some centres not stated) | –[7.6 µM] | –[11.4 µM] | –[11.4 µM] | –[11.5 µM] | –[11.4 µM]
COc1ccccc1Nc1nc(-c2cccs2)cs1 | – | – | – | ? | 12.6µM
COc1ccc(C#CC2C=CC(OC(C)=O)C(COC(C)=O)O2)cc1 (configuration not stated) | · | –[11.4 µM] | –[11.4 µM] | –[11.5 µM] | ·
O=C1c2ccccc2C(=O)C1c1ccc2ccccc2n1 | – | – | – | ? | 0.631µM
C/C(CCN1CCCCc2nc(C)c(C)cc21)=N\O[C@@H](C)c1cc(-c2c(C)cc(C)cc2C)no1 | · | –[11.4 µM] | –[11.4 µM] | –[11.5 µM] | ·
O=C(NCC(c1ccc(F)cc1)N1CCOCC1)c1ccc(Br)o1 (configuration not stated) | – | ? | 25.1µM | – | –
O=C(Nc1ccc2c(c1)OCCO2)C1CCN(S(=O)(=O)c2cccs2)CC1 | ? | – | – | ? | –
Cc1ccc(-n2ncc3c(=O)[nH]c(SCC(=O)N4CCCCC4)nc32)cc1 | ? | – | – | · | –
O=S(=O)(c1ccc(Oc2ccc(S(=O)(=O)N3CCOCC3)cc2)cc1)N1CCOCC1 | ? | –[11.4 µM] | –[11.4 µM] | – | –[11.4 µM]
CCn1c(SCc2nc3ccccc3c(=O)[nH]2)nc2ccccc2c1=O | 2.5µM | ? | ? | 7.9µM | –
CCOC(=O)C1=C(N)OC2=C(C(=O)CC(C)(C)C2)C1c1ccoc1 (configuration not stated) | – | ? | 13µM | – | –
c1csc(-c2nc3nc4ccccc4nc3n2Cc2ccc3c(c2)OCO3)c1 | 10µM | – | – | – | 3.2µM
COc1cccc(Cn2c(=O)c(-c3cccs3)nc3cnc(OCc4ccccc4)nc32)c1 | 1.3µM | ? | ? | – | –
COc1cc(C(=O)NCc2cn3cccc(C)c3n2)cc(OC)c1OC | 13µM | – | – | · | –
CCOc1ccc(C(C)=O)cc1N1C(=O)C2C3C=CC(O3)C2C1=O (configuration not stated) | ? | – | – | – | –
CCCn1c(SCc2ccc(Cl)cc2)nc2c1c(=O)[nH]c(=O)n2C | 13µM | ? | ? | – | –
CCCn1c(-c2ccc(F)cc2)nc2c(NCC3CCN(C)CC3)nc(C)nc21 | – | ? | ? | – | –
COc1ccc(C)cc1NC(=O)CSc1nnc(-c2ccc(C)cc2)o1 | – | ? | ? | – | –
CCC(=O)c1ccc(OCC(=O)Nc2nn3cnnc3s2)cc1 | – | – | – | 32µM | –
COc1ccc(-c2csc3c2[N+]2=CCC=C2C3=O)cc1 | 3.2µM | –[11.4 µM] | –[11.4 µM] | –[11.5 µM] | 3.2µM
C=CCn1c(SCC(=O)Nc2ccc(N(C)C)cc2)nnc1-c1cccc(C)c1 | – | – | – | ? | 25µM
Cc1nc(Nc2nc(-c3ccccc3)cc(=O)[nH]2)nc2ccccc12 | ? | – | – | ? | –

Screening data as filed in PubChem BioAssay.
